From PubChem BioAssay
Most compounds without a hit are left out; they make up all but 1.1% or so of the library.
OPRM1-OPRD1 inv = inverse agonists of human mu-delta opioid receptor heterodimerization. inhibition, % at 9.3 µM. 340,000 tested, 0.21% active. cell-based MOR-DOR heterodimer luminescence, inverse agonism. AID 504357. P35372+P41143; in the data active = inhibition above about 22%, passing the limit was not always enough;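 also: 0% = cells with DMSO and 100% = wells without cells with DMSO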
OPRM1-OPRD1 ag = OPRM1-OPRD1 heterodimerization agonism | P35372+P41143 | cells, luminescence | activation, % at 9.3 µM | 340,000 tested, 0.3% active | AID 504326;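 also: 0% = vehicle-treated cells and 100% = reference agonist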
HTR5A inv ctr = HTR5A inverse agonism, opioid heterodimer counter-screen | P47898 | HTR5A cell line, luminescence | inhibition, % at 9.3 µM | 340,000 tested, 0.083% active; in the data active = inhibition mostly above about 23%, no sharp cut-off; inactive = mostly below about 18%;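 also: 0% = cells with DMSO and 100% = no-cell wells with DMSO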
Target sequence (P47898 whole entry, looked up): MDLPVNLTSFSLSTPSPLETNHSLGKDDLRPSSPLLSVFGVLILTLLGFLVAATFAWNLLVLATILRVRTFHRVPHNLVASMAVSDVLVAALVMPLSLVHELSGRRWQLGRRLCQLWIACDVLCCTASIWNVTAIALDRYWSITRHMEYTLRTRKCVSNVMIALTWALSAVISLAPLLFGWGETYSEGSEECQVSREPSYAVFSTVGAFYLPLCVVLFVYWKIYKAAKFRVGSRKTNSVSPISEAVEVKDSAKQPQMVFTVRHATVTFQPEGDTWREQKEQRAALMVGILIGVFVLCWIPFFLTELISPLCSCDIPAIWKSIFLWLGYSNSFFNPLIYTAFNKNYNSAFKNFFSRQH
HTR5A ag ctr = activates human HTR5A in OPRM1-OPRD1 agonist counter-screen | 340,000 tested, 0.61% active | HTR5A agonist assay, luminescence, cell-based | P47898 | activation, % at 9.3 µM; in the data active = activation mostly above about 9.5%, no sharp cut-off; inactive = mostly below about 7.6%;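 also: 0% = cells with vehicle only and 100% = reference agonist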
MOR-DOR ag conf = OPRM1-OPRD1 heterodimer agonism, confirmation. shares compounds with OPRM1-OPRD1 ag. cells, MOR-DOR heterodimerization, luminescence complementation. activation, % at 9.3 µM. 830 tested, 45% active. AID 504904;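 also: 0% = vehicle-treated cells and 100% = reference agonist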
HTR5A ag counter = counter-screen for OPRM1-OPRD1 agonists: human HTR5A agonism | 830 tested, 8% active | AID 504905 | shares compounds with OPRM1-OPRD1 ag | activation, % at 9.3 µM | HTR5A agonist counterscreen, cell luminescence; in the data active = activation above about 17%;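 also: 0% = vehicle-treated cells and 100% = reference agonist response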
Active calls of the source: *. Rule as the data show it, unless noted: active = activation above about 18%; inactive = the rest.

Results for CN1CCN(c2ccc(NC(=O)c3ccc(-c4cccc([N+](=O)[O-])c4)o3)cc2)CC1 ?
OPRM1-OPRD1 inv: inactive; OPRM1-OPRD1 ag: 100*; HTR5A inv ctr: 9; HTR5A ag ctr: -4; MOR-DOR ag conf: 93*; HTR5A ag counter: 5

Results for COc1cc(/C=N/NC(N)=S)ccc1OCC(=O)Nc1ccc(C)c(C)c1 ?
OPRM1-OPRD1 inv: -125; OPRM1-OPRD1 ag: 22*; HTR5A inv ctr: 7; HTR5A ag ctr: -3; MOR-DOR ag conf: 10; HTR5A ag counter: 0

What do the screens show for `CSc1ncccc1C(=O)NNc1cc(Cl)ccc1Cl`?
OPRM1-OPRD1 inv: 12; OPRM1-OPRD1 ag: -3; HTR5A inv ctr: 5; HTR5A ag ctr: -1

What do the screens show for `CN(C)CCCN(C(=O)c1ccc(S(=O)(=O)N2CCc3ccccc32)cc1)c1nc2ccc(F)cc2s1`?
OPRM1-OPRD1 inv: inactive; OPRM1-OPRD1 ag: 179*; HTR5A inv ctr: -42; HTR5A ag ctr: 5; MOR-DOR ag conf: -3; HTR5A ag counter: -7

What do the screens show for `COC(=O)[C@@]12CCCCN1[C@H](c1ccc(-c3ccc(F)cc3)cc1)[C@@H]1C(=O)N(C)C(=O)[C@@H]12`?
OPRM1-OPRD1 inv: -6; OPRM1-OPRD1 ag: 1; HTR5A inv ctr: 14; HTR5A ag ctr: 3

What do the screens show for `COc1ccc(NC(=O)c2cc3ccccc3o2)cc1S(=O)(=O)N1CCCCC1`?
OPRM1-OPRD1 inv: -106; OPRM1-OPRD1 ag: 21*; HTR5A inv ctr: -15; HTR5A ag ctr: 4; MOR-DOR ag conf: 2; HTR5A ag counter: 0

How did CCOC(=O)c1cc(NC(=O)c2cc(C)on2)cc(C(=O)OCC)c1 do in these assays?
OPRM1-OPRD1 inv: -119; OPRM1-OPRD1 ag: 22*; HTR5A inv ctr: -8; HTR5A ag ctr: 8; MOR-DOR ag conf: 3; HTR5A ag counter: 3

What do the screens show for `CCCn1c(NCc2ccco2)nc2c1c(=O)n(C)c(=O)n2C`?
OPRM1-OPRD1 inv: 9; OPRM1-OPRD1 ag: -2; HTR5A inv ctr: -6; HTR5A ag ctr: 2

How did COCCn1c(C)cc(/C=C2\NC(=S)N(C)C2=O)c1C do in these assays?
OPRM1-OPRD1 inv: 5; OPRM1-OPRD1 ag: -1; HTR5A inv ctr: 2; HTR5A ag ctr: -1

What do the screens show for `CCc1nnc(NC(=O)CSc2ccc(-c3nc4ccccc4[nH]3)cn2)s1`?
OPRM1-OPRD1 inv: -1; OPRM1-OPRD1 ag: 0; HTR5A inv ctr: 11; HTR5A ag ctr: -4

How did COc1ccc(C(CNC(=O)c2ccc(-c3nc4ccccc4s3)o2)N2CCCC2)cc1 (stereo unspecified) do in these assays?
OPRM1-OPRD1 inv: 0; OPRM1-OPRD1 ag: 0; HTR5A inv ctr: -3; HTR5A ag ctr: 1

How did CC(CC(=O)N(CCC1=CCCCC1)c1c(N)n(Cc2ccccc2)c(=O)[nH]c1=O)c1ccccc1 (stereo unspecified) do in these assays?
OPRM1-OPRD1 inv: -257; OPRM1-OPRD1 ag: 39*; HTR5A inv ctr: -17; HTR5A ag ctr: -4; MOR-DOR ag conf: 33*; HTR5A ag counter: 10

What do the screens show for `Cc1ccc2c(c1C)-c1c(ccc(C)c1C)C(=O)C2=O`?
OPRM1-OPRD1 inv: -93; OPRM1-OPRD1 ag: 21*; HTR5A inv ctr: -12; HTR5A ag ctr: 3; MOR-DOR ag conf: 21*; HTR5A ag counter: 6

Results for CCSc1nc2sc3c(c2c(=O)n1-c1ccccc1)CCN(C(C)C)C3 ?
OPRM1-OPRD1 inv: 12; OPRM1-OPRD1 ag: -3; HTR5A inv ctr: 17; HTR5A ag ctr: -5

Results for CC(C)(C)c1cc(C(=O)NNC(=O)Nc2cccc(Cl)c2)n(Cc2ccccc2)n1 ?
OPRM1-OPRD1 inv: -129; OPRM1-OPRD1 ag: 25*; HTR5A inv ctr: -19; HTR5A ag ctr: 4; MOR-DOR ag conf: 1; HTR5A ag counter: 2

How did O=C1c2ccccc2-c2nnc(-c3ccc(O)cc3)cc21 do in these assays?
OPRM1-OPRD1 inv: 18; OPRM1-OPRD1 ag: -4; HTR5A inv ctr: -7; HTR5A ag ctr: -2

Results for CN(C)C(CNC(=O)c1ccc2nc[nH]c2c1)c1ccccc1 (stereo unspecified) ?
OPRM1-OPRD1 inv: -126; OPRM1-OPRD1 ag: 25*; HTR5A inv ctr: -12; HTR5A ag ctr: 4; MOR-DOR ag conf: 7; HTR5A ag counter: 8
